Inconclusive results are not listed. Active and inactive are the calls of the source. Unless noted, calls follow the shape of the dose curve; as a rule, active = well fitted curve in the direction sought with a large enough effect in the repeat runs; inconclusive = weak or mixed curves; inactive = no such curve, though single readings can be large; an effect the other way counts as inactive or inconclusive.
Columns and labels:
[1] = qHTS assay to identify small molecule antagonists of the estrogen related receptor (ERR) signaling pathway from Tox21 library - cell viability counter screen (AID 1224834); also: nearly all actives have a fitted effect of over 30% in size; also: potency is read from the fitted curve at half-maximal effect
Outline: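 Counter screen run in ERR cells (2,000 cells/well): cells pre-incubated 6 h, then treated with compounds for 17.5 h at 37 C. Fluorescence was read 30 min after CellTiter-Fluor addition.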

[2] = qHTS assay to identify small molecule agonists of the constitutive androstane receptor (CAR) signaling pathway - cell viability counter screen (AID 1224836); also: nearly all actives have a fitted effect of over 45% in size; also: potency is read from the fitted curve at half-maximal effect; as to viability change, negative = cytotoxic: series mostly up to about 92 µM
Outline: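 Using CellTiter-Fluor, viability of HepG2 cells harbouring hCAR and CYP2B6-2.2kb was measured following 23 h incubation with a 15-concentration compound series plus PK11195 (0.75 uM final).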

[3] = qHTS assay to identify small molecule antagonists of the constitutive androstane receptor (CAR) signaling pathway - cell viability counter screen (AID 1224837); also: nearly all actives have a fitted effect of over 45% in size; also: potency is read from the fitted curve at half-maximal effect; as to activity change, negative = cytotoxicity: series mostly up to about 92 µM
Outline: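 CITCO at 50 nM final was added alongside compounds (15 concentrations) to double-stable hCAR/CYP2B6-2.2kb HepG2 cells. Following 23 hr at 37 C, cell viability was quantified by CellTiter-Fluor fluorescence intensity.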

[4] = biological target: Nuclear receptor subfamily 1 group I member 3 (Homo sapiens) (UniProt Q14994); experiment: qHTS assay to identify small molecule agonists of the constitutive androstane receptor (CAR) signaling pathway (AID 1224839); also: series mostly up to about 92 µM; nearly all actives have a fitted effect of over 15% in size
Sequence of Nuclear receptor subfamily 1 group I member 3 (Homo sapiens) (Q14994 whole entry, looked up): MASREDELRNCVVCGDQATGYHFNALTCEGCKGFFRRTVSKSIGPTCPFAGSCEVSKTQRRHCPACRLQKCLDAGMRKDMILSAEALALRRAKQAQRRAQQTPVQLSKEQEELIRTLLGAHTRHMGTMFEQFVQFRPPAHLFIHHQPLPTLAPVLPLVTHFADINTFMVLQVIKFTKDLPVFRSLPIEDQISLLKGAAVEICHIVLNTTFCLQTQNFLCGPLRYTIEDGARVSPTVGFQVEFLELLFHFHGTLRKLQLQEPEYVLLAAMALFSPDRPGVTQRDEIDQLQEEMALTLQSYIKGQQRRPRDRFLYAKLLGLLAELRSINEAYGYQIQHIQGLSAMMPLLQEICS
Outline: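 Double-stable HepG2 cells (hCAR, CYP2B6-2.2kb) seeded 4 h before compound addition. Exposure 24 h with 0.75 uM PK11195 final. Luciferase detected by ONE-Glo.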

[5] = qHTS assay to identify small molecule antagonists of the estrogen related receptor signaling pathway with the pleiotropic PPARgamma coactivator (PGC) from Tox21 10K library - cell viability counter screen (AID 1224840; active = well fitted cell-killing curve with a large enough effect in the repeat runs, not every such curve was filed as active; also: nearly all actives have a fitted effect of over 40% in size; also: potency is read from the fitted curve at half-maximal effect)
Outline: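 Readout: fluorescence intensity from CellTiter-Fluor after 30 min at 37 C/5% CO2. Preceded by 17.5 h treatment of PGC/ERR cells with DMSO-dissolved compounds, added 6 h post-seeding.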

[6] = biological target: Thyrotropin receptor (Homo sapiens) (UniProt P16473); experiment: qHTS assay to identify small molecule agonists of the thyroid stimulating hormone receptor (TSHR) signaling pathway (AID 1224843; calls by dose curve; also: nearly all actives have a fitted effect of over 45% in size)
Sequence of Thyrotropin receptor (Homo sapiens) (P16473 whole entry, looked up): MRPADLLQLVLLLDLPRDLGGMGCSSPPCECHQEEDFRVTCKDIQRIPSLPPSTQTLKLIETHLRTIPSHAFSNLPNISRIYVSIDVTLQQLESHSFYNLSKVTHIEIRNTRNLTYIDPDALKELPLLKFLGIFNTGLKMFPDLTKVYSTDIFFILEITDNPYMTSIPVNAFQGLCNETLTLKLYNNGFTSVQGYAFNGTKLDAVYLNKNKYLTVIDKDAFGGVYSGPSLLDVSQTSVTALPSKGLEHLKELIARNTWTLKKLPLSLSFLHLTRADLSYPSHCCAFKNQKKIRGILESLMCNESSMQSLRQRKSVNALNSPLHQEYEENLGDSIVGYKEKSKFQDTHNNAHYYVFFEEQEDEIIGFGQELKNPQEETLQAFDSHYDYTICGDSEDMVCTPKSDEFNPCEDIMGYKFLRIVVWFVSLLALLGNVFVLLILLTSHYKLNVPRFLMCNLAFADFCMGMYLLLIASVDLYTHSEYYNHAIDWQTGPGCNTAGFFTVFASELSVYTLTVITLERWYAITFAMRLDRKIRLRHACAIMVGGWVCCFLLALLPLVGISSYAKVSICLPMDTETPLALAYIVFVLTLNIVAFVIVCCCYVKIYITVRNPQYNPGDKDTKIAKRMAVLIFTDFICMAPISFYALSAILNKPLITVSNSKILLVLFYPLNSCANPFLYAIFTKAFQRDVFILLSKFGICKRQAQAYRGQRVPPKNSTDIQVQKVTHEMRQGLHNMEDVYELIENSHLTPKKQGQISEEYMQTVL
Outline: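 HEK293/TSHR, 800 cells/well; cpd 30 min RT; add cAMP-d2 + anti-cAMP-cryptate, 1 h RT; fluorescence read on plate reader. 15-pt titration, n=3.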

[7] = qHTS assay to identify small molecule agonists of H2AX (AID 1224845; active = well fitted activation curve with a large enough effect in the signal ratio in the repeat runs, not every such curve was filed as active; the % refers to the signal ratio)
Outline: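 Wild-type CHO-K1 cells, plated overnight, exposed 3hr at 37C to 15 concentrations (0.76% DMSO final). Lysed, then HTRF anti-pH2AX (S139) cryptate and anti-H2AX-d2 antibodies, 24 hr room temperature; 665/620 nm emission read.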

[8] = qHTS assay to identify small molecule agonists of the hypoxia (HIF-1) signaling pathway (AID 1224846; active = well fitted activation curve with a large enough effect in the signal ratio in the repeat runs, not every such curve was filed as active; the % refers to the signal ratio)
Outline: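 ME-180 HRE-bla reporter cells; compounds in DMSO, 17 h at 37C; read-out beta-lactamase via CCF4-AM FRET.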

[9] = biological target: Luciferin 4-monooxygenase (Photinus pyralis) (UniProt P08659); experiment: qHTS assay to identify small molecule inhibitors of firefly luciferase (AID 1224835); also: nearly all actives have a fitted effect of over 25% in size; also: potency is read from the fitted curve at half-maximal effect; as to activity change, negative = inhibition: series mostly up to about 120 µM
Sequence of Luciferin 4-monooxygenase (Photinus pyralis) (P08659 whole entry, looked up): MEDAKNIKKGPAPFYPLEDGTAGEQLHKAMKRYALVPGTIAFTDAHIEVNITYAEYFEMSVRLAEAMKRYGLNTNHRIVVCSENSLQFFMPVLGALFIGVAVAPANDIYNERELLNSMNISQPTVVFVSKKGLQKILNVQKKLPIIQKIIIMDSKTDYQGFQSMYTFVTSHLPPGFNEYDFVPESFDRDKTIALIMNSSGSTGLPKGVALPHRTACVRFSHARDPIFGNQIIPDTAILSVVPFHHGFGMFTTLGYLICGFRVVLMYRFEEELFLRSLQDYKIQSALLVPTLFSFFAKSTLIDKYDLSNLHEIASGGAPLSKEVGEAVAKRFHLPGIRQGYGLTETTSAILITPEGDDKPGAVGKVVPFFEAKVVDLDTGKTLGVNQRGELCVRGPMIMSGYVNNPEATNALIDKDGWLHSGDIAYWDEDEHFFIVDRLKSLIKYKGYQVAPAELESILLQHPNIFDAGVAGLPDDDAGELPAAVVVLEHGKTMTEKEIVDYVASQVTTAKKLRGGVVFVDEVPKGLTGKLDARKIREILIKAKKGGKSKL
Outline: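 Biochemical qHTS: compounds run as interplate titrations against purified firefly enzyme, with D-luciferin and ATP each at its KM concentration. Light output recorded by CCD imaging.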

[10] = biological target: Nuclear receptor subfamily 1 group I member 3 (Homo sapiens) (UniProt Q14994); experiment: qHTS assay to identify small molecule antagonists of the constitutive androstane receptor (CAR) signaling pathway (AID 1224838); also: nearly all actives have a fitted effect of over 40% in size; also: potency is read from the fitted curve at half-maximal effect
Outline: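 Inhibition of CITCO-driven (50 nM final) CYP2B6 reporter expression is measured in HepG2 cells stably carrying hCAR. Fifteen compound concentrations are applied for 24 h at 37 C, followed by luciferase luminescence.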

[11] = qHTS assay to identify small molecule agonists of the estrogen related receptor signaling pathway with the pleiotropic PPARgamma coactivator (PGC) from Tox21 10K library (AID 1224842); also: nearly all actives have a fitted effect of over 15% in size
Outline: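 PGC/ERR reporter cell line, 2,000 cells per well, incubated 6 h at 37 C before 23 nL compound in DMSO was added. After 18 h at 37 C, One-Glo luminescence read following 30 min at room temperature.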

[12] = qHTS assay to identify small molecule agonists of the hypoxia (HIF-1) signaling pathway - cell viability counter screen (AID 1224844; calls by dose curve; also: nearly all actives have a fitted effect of over 50% in size; also: potency is read from the fitted curve at half-maximal effect)
Outline: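 In this counter screen, HRE-bla ME-180 cell viability after 17 hrs of compound exposure at 37C was read by CellTiter-Glo luminescence, multiplexed with the beta-lactamase reporter measurement.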

[13] = qHTS assay to identify small molecule agonists of H2AX - cell viability counter screen (AID 1224847; calls by dose curve; also: nearly all actives have a fitted effect of over 30% in size; also: potency is read from the fitted curve at half-maximal effect; as to activity change, negative = cytotoxicity: top concentration of the series differs between compounds)
Outline: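 Quantitative HTS viability measurement: CHO-K1 wild-type cells in serum (10% FBS) medium, short 3 hr drug exposure at 37C with 0.76% DMSO, CellTiter-Glo luminescent detection.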

[14] = qHTS assay to identify small molecule antagonists of the estrogen related receptor signaling pathway with the pleiotropic PPARgamma coactivator (PGC) from Tox21 10K library (AID 1224841; call rule not given here; also: actives are mostly falling curves and most rising ones were filed inactive; nearly all actives have a fitted effect of over 50% in size; also: potency is read from the fitted curve at half-maximal effect)
Outline: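 One-Glo luminescence, measured after half an hour at room temperature, quantified reporter output of PGC/ERR cells. These had been plated at 2,000 per well, incubated 6 h, dosed with compounds in DMSO, then kept 18 h at 37 C.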
% is scaled to controls: 0 for no effect and ±100 for the full control effect.

CCOc1nc(F)cc2nc(S(=O)(=O)Nc3c(Cl)cccc3C(=O)OC)nn12
inactive: Potency [1] | Potency [2] | Potency [3] | Potency [4] | Potency [5] | Potency [6] | Potency [7] | Potency [8]

CCCCCCCCOC(=O)c1cc(O)c(O)c(O)c1
inactive: Potency [9] | Potency [3] | Potency [10] | Potency [4] | Potency [11] | Potency [6] | Potency [12]
active: Potency [1] 24.3 µM | Potency [5] 34.4 µM | Potency [13] 89.8 µM

COc1cc(/C=C/C(=O)CC(=O)/C=C/c2ccc(O)c(OC)c2)ccc1O
inactive: Potency [4] | Potency [11]
active: Potency [1] 21.8 µM | Potency [9] 28.4 µM | Potency [3] 24.5 µM | Potency [14] 19.4 µM | Potency [12] 39.2 µM

O=C1Cc2ccccc2C1
inactive: Potency [9]

C=CC(=O)OCCOC1C2CCC1C1CC=CC12 (stereo not drawn)
inactive: viability change, negative = cytotoxic [1] -4.69% [at 19 µM] | activity change, negative = inhibition [9] -9.04% [at 23.6 µM] | viability change, negative = cytotoxic [2] -2.57% [at 19 µM] | activity change, negative = cytotoxicity [3] -0.771% [at 19 µM] | viability change, negative = cytotoxic [5] -0.314% [at 19 µM] | activation [6] -1.28% [at 19 µM] | activity change, negative = cytotoxicity [12] 4.59% [at 15.8 µM] | activation (H2AX phosphorylation) [7] -0.772% [at 31.6 µM] | activation [8] 0.329% [at 15.8 µM] | activity change, negative = cytotoxicity [13] 1.49% [at 31.6 µM]

NCc1cccc(C2CCN(C(=O)c3ccc(C#Cc4ccccc4F)o3)CC2)c1
active: Potency [1] 68.6 µM | Potency [3] 68.6 µM | Potency [12] 54.9 µM
inactive: Potency [9] | Potency [4]

CCN(CC)c1ccc(C=O)c(O)c1
inactive: Potency [1] | Potency [2] | Potency [3] | Potency [5] | Potency [11] | Potency [6] | Potency [12] | Potency [8] | Potency [13]

NC(=O)C1CO1 (stereo not drawn)
inactive: Potency [1] | Potency [9] | Potency [2] | Potency [3] | Potency [5] | Potency [6] | Potency [12] | Potency [13]

c1ccc(-c2nc3ccccc3[nH]2)cc1
active: Potency [9] 5.64 µM
inactive: Potency [1] | Potency [3] | Potency [5] | Potency [12] | Potency [7] | Potency [8]

C=Cc1ccncc1
inactive: Potency [1] | Potency [2] | Potency [3] | Potency [4] | Potency [5] | Potency [14] | Potency [11] | Potency [6] | Potency [12] | Potency [7] | Potency [13]

Cc1ccc(Cl)c(N)c1Cl
inactive: Potency [1] | Potency [9] | Potency [2] | Potency [4] | Potency [5] | Potency [11]

CC(C)=NNC(N)=S
inactive: Potency [1] | Potency [9] | Potency [2] | Potency [3] | Potency [5] | Potency [12] | Potency [8] | Potency [13]

CSc1ccc(O)cc1C
inactive: Potency [1] | Potency [9] | Potency [2] | Potency [5] | Potency [14] | Potency [11] | Potency [13]

Nc1ccc2c(S(=O)(=O)O)cccc2c1S(=O)(=O)O
inactive: Potency [1] | Potency [9] | Potency [3] | Potency [5] | Potency [14] | Potency [11] | Potency [6] | Potency [12] | Potency [8] | Potency [13]

C=CC(=O)OCC(Br)CBr (stereo not drawn)
inactive: Potency [1] | Potency [9] | Potency [2] | Potency [3] | Potency [5] | Potency [6] | Potency [7]

O=C(c1ccccc1)c1ccc(Cl)cc1
inactive: Potency [1] | Potency [2] | Potency [3] | Potency [10] | Potency [5] | Potency [6] | Potency [12] | Potency [8] | Potency [13]

CCCCNc1ccc(NCCCC)c2c1C(=O)c1ccccc1C2=O
inactive: viability change, negative = cytotoxic [1] -12.4% [at 19 µM] | viability change, negative = cytotoxic [2] -17.5% [at 19 µM] | activity change, negative = cytotoxicity [3] 5.61% [at 19 µM] | viability change, negative = cytotoxic [5] -1.23% [at 19 µM] | activation [6] -9.62% [at 19 µM] | activity change, negative = cytotoxicity [12] -26.2% [at 15.8 µM] | activation [8] 0.413% [at 15.8 µM] | activity change, negative = cytotoxicity [13] -12.2% [at 31.6 µM]

COc1ccc2ccccc2c1
inactive: Potency [9]

C=C(C)CCO
inactive: Potency [1] | Potency [9] | Potency [2] | Potency [3] | Potency [5] | Potency [6] | Potency [12] | Potency [7] | Potency [8] | Potency [13]

c1ccc2cc3c4ccccc4c4ccccc4c3cc2c1
inactive: Potency [1] | Potency [4] | Potency [5] | Potency [6]
active: Potency [10] 10.9 µM | Potency [12] 22 µM | Potency [13] 101 µM

CCC(=O)OC/C=C(\C)CCC=C(C)C
inactive: Potency [1] | Potency [9] | Potency [2] | Potency [3] | Potency [5] | Potency [6] | Potency [12] | Potency [13]

CC(C=O)c1ccccc1 (stereo not drawn)
inactive: Potency [1] | Potency [9] | Potency [2] | Potency [3] | Potency [5] | Potency [12] | Potency [8]

O=[N+]([O-])c1ccc(CO)cc1
inactive: Potency [1] | Potency [9] | Potency [2] | Potency [3] | Potency [12] | Potency [7]

Brc1cc(Br)cc(Br)c1
inactive: Potency [9] | Potency [2] | Potency [3] | Potency [4] | Potency [5] | Potency [14] | Potency [11] | Potency [6] | Potency [12] | Potency [8]

CCC(C)(C)c1ccc(CC(C)CN2C[C@@H](C)O[C@@H](C)C2)cc1 (stereo partly drawn)
active: Potency [12] 23.9 µM
inactive: Potency [9] | Potency [2] | Potency [3] | Potency [4] | Potency [5] | Potency [14] | Potency [11]

CN1CCN(c2ccccc2/C=C2\SCCN(c3ccc(Cl)c(Cl)c3)C2=O)CC1
active: Potency [2] 43.3 µM | Potency [3] 24.3 µM | Potency [5] 48.6 µM | Potency [12] 49 µM | Potency [13] 50.5 µM
inactive: Potency [9] | Potency [10] | Potency [4] | Potency [11]

CCCCCCCC1CCC(=O)O1 (stereo not drawn)
inactive: Potency [9]

Reference: PubChem BioAssay (Tox21)
